PubChem BioAssay AID720706 (Broad Institute, 2013)
Out of some 350,000 compounds screened, about 5,500 (1.6%) were called active.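 The calls were made as follows: active = significant combined selectivity score with lowered wild-type GFP, culture density cut under 30%, mutant RFP and density less affected; inactive = any of these conditions unmet.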 Shown is part of a subset that was picked to be rich in actives.

Assay: reduced GFP signal of wild-type E. coli, primary screen, bacterial rRNA inhibitor project, GFP/RFP fluorescence, OD600, single point (AID 720706)
Details: E. coli WT GFP vs humanized-ribosome RFP mutants, 24 h; GFP signal change (wild-type ribosome): stronger effect = lower value, DMSO median 0, no signal -100; OD600 change: measured here: OD600 growth, DMSO median 0, no signal -100; RFP signal change: measured here: RFP humanized mutant strains, DMSO median 0, no signal -100, concentration not given here

Row | Compound | GFP signal change (wild-type ribosome) | OD600 change [%] | RFP signal change [%]
1 | COCC(=O)Nc1ccc2c(c1)[C@H]1C[C@H](CC(=O)NCc3ccccn3)O[C@H](CO)[C@H]1O2 | -0.801% (inactive) | -4.21 | -2.1
2 | COCC(=O)Nc1ccc2c(c1)C(=O)N(C)C[C@@H](OC)[C@@H](C)CN(CC1CCCCC1)[C@@H](C)CO2 | 0.911% (inactive) | 5.47 | -0.068
3 | COc1ccccc1Oc1nc(-c2cccnc2)nc2ccccc12 | -34.3% (active) | -23.4 | -3.61
4 | CCc1nc(N2CCN(C(C)=O)CC2)c2c3c(sc2n1)CCCC3 | -24.3% (inactive) | -27.4 | -2.91
5 | O=C(CCc1c[nH]c2ccccc12)NCCOc1ccccc1 | 7.54% (inactive) | 3.6 | 0.609
6 | CCCn1c(NC(=O)C23CC4CC(CC(O)(C4)C2)C3)nc2ccccc21 | -30.1% (inactive) | -35.7 | 3.93
7 | CCCc1c(C(=O)O)cnn1-c1ccc(Cl)cc1 | -6.54% (inactive) | -3.54 | 0.509
8 | COc1ccc2c3c([nH]c2c1)[C@@H](CO)N(C(C)=O)CC31CCN(Cc2ccccc2Cl)CC1 | -2.42% (inactive) | -9.54 | 4.49
9 | COCCNc1nc(NCc2ccc(NC(C)=O)cc2)c2sccc2n1 | 31.4% (inactive) | 15.7 | 6.28
10 | CN(C)c1nc(=Nc2cccc(Cl)c2)ss1 | -20.6% (active) | -16.1 | 6.27
11 | S=C(NN=Cc1ccccn1)Nc1ccccn1 | -3.3% (inactive) | 1.4 | -6.11
12 | C[C@@H]1CN([C@H](C)CO)C(=O)c2cc(NS(C)(=O)=O)ccc2O[C@H]1CN(C)C(=O)Nc1cccc2ccccc12 | 2.55% (inactive) | 10.8 | 2.43
13 | C[C@H]1CCCCO[C@H](CN(C)C(=O)Nc2ccccc2)[C@@H](C)CN([C@@H](C)CO)C(=O)c2cc(NC(=O)c3ccncc3)ccc2O1 | -0.767% (inactive) | -2.38 | -0.401
14 | CC(C)n1c(=S)[nH]c2cc(C(F)(F)F)ccc21 | -0.904% (inactive) | -3.6 | -3.06
15 | C[C@H]1CN([C@@H](C)CO)C(=O)CCCn2nncc2CO[C@H]1CN(C)Cc1ccc2c(c1)OCO2 | -1.02% (inactive) | 5.54 | 0.27
16 | COc1ccc(S(=O)(=O)Nc2ccc3c(c2)CC(=O)N([C@H](C)CO)C[C@H](C)[C@@H](CN(C)C(=O)NC(C)C)O3)cc1 | 1.06% (inactive) | 6.54 | -0.682
17 | COCCNC(=O)/C(C#N)=C/c1cccc(OCc2ccccc2)c1 | -27.3% (active) | -3.28 | -7.68
18 | C=CCc1c(C)nc2cc(-c3ccccc3)[nH]n2c1=O | -6.23% (inactive) | -4.26 | -2.25
19 | O=S(=O)([N-]c1nc2ccccc2nc1-[n+]1ccc(Cc2ccccc2)cc1)c1ccc(Br)s1 | -29.2% (active) | -18.6 | -0.481
